Values without a mark were called inactive. Inconclusive results are not listed. A call without a number means that no potency is given here. Activity calls are given as the source filed them. Unless noted, calls follow the shape of the dose curve; as a rule, active = well fitted curve in the direction sought with a large enough effect in the repeat runs; inconclusive = weak or mixed curves; inactive = no such curve, though single readings can be large; an effect the other way counts as inactive or inconclusive.
Experiments:
[1] = target: Estrogen receptor beta (Homo sapiens) (UniProt Q92731); assay: qHTS assay to identify small molecule agonists of the estrogen receptor beta (ER-beta) signaling pathway (AID 1259377; active = well fitted activation curve with a large enough effect in the signal ratio in the repeat runs, not every such curve was filed as active; the % refers to the signal ratio)
Chain of Estrogen receptor beta (Homo sapiens) (Q92731 whole entry, looked up): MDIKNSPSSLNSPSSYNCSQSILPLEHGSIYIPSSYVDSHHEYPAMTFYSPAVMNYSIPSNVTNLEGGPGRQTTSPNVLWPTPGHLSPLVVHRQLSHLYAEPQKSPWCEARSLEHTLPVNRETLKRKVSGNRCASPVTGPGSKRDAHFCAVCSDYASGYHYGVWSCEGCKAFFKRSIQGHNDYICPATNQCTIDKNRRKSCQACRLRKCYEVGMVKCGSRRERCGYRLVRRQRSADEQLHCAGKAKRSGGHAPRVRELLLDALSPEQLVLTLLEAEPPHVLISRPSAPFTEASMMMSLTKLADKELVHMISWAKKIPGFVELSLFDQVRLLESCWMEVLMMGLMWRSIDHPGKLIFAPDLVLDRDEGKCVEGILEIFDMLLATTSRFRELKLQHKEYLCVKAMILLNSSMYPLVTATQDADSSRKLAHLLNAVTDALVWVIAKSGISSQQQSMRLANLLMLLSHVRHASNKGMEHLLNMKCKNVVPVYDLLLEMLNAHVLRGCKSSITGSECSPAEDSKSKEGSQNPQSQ
How it was run: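 Ratiometric beta-lactamase FRET read-out came after 2 h substrate loading at room temperature. It followed 16 h compound treatment at 37C of GripTite HEK293T cells carrying a UAS-bla reporter, plated in 2% charcoal-stripped FBS medium.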

[2] = target: Estrogen receptor beta (Homo sapiens) (UniProt Q92731); assay: qHTS assay to identify small molecule antagonists of the estrogen receptor beta (ER-beta) signaling pathway (AID 1259378; active = well fitted inhibition curve with a large enough effect in the signal ratio in the repeat runs, not every such curve was filed as active; the % refers to the signal ratio; also: potency is read from the fitted curve at half-maximal effect)
How it was run: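 ER-beta-UAS-bla HEK293T (GripTite) cells in 2% charcoal-stripped FBS medium were preincubated 6 hr at 37C, dosed with compound, then stimulated with 1 nM E2 (final) for 16 hr; beta-lactamase reporter read by B/G FRET fluorescence after 2 hr substrate loading.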

[3] = qHTS assay to identify small molecule agonists of the androgen receptor (AR) signaling pathway in the presence of an antagonist - cell viability counter screen (AID 1259379); also: nearly all actives have a fitted effect of over 25% in size; also: potency is read from the fitted curve at half-maximal effect
How it was run: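 Fluorescence from CellTiter-Fluor, added after 15 hr and read 1 hr later, gave cell viability. Cells were MDA-kb2 exposed to compounds (15 concentrations) in the presence of 3.0uM nilutamide at 37C, 0% CO2.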

[4] = qHTS assay to identify small molecule agonists of the estrogen receptor beta (ER-beta) signaling pathway - cell viability counter screen (AID 1259380); also: nearly all actives have a fitted effect of over 30% in size; also: potency is read from the fitted curve at half-maximal effect
How it was run: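 Same-well viability counter screen. Cells: ER-beta-UAS-bla HEK293T, plated 6 hr before compound, in 2% charcoal-stripped FBS. Compound exposure 16 hr, 37C; viability by CellTiter-Glo luminescence after 30 min at room temperature.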

[5] = target: Androgen receptor (Homo sapiens) (UniProt P10275); assay: qHTS assay to identify small molecule agonists of the androgen receptor (AR) signaling pathway in the presence of an antagonist (AID 1259381; calls by dose curve; also: nearly all actives have a fitted effect of over 15% in size)
Chain of Androgen receptor (Homo sapiens) (P10275 whole entry, looked up): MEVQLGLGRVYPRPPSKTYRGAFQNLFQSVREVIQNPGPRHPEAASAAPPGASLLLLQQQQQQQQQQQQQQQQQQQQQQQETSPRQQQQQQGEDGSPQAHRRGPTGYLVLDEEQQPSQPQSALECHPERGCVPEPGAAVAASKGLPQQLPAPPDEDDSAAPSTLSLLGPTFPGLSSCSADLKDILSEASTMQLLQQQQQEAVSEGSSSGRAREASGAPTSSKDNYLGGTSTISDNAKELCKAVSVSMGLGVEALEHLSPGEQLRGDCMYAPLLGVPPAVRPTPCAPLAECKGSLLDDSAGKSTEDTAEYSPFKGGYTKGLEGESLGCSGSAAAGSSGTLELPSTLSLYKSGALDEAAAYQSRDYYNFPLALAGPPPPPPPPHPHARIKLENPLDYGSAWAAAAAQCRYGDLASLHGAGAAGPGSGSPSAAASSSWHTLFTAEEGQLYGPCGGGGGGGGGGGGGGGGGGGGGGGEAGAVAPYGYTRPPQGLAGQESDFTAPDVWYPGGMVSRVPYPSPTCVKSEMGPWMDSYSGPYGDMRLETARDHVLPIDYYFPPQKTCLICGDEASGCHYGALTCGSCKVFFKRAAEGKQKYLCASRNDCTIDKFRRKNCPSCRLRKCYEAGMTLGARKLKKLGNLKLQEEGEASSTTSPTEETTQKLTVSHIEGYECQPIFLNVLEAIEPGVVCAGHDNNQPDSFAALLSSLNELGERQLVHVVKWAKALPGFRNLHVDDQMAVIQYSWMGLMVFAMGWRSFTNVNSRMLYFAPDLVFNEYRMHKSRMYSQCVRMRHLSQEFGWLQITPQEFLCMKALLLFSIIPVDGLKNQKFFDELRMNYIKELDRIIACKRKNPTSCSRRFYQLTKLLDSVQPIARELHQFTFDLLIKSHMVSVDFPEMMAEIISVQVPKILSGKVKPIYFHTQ
How it was run: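 Cells are MDA-kb2 (human breast carcinoma, MMTV-luc, AR/GR responsive). Nilutamide is present at 3.0uM final throughout; compounds are added at 15 concentrations and incubated 16hr at 37C before ONE-Glo luminescence detection.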

[6] = qHTS assay to identify small molecule antagonists of the estrogen receptor beta (ER-beta) signaling pathway - cell viability counter screen (AID 1259382); also: nearly all actives have a fitted effect of over 55% in size; also: potency is read from the fitted curve at half-maximal effect
How it was run: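 Following a 6 hr plating period, HEK293T cells carrying a UAS-driven beta-lactamase reporter under ER-beta control received compounds and 1nM E2 (final). After 16 hr at 37C and 2 hr substrate loading, CellTiter-Glo luminescence indicated viability.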

[7] = target: Estrogen receptor (Homo sapiens) (UniProt P03372); assay: qHTS assay to identify small molecule agonists of the estrogen receptor alpha (ER-alpha) signaling pathway in the presence of an antagonist (AID 1259383; calls by dose curve; also: top concentration of the series differs between compounds; nearly all actives have a fitted effect of over 15% in size)
Chain of Estrogen receptor (Homo sapiens) (P03372 whole entry, looked up): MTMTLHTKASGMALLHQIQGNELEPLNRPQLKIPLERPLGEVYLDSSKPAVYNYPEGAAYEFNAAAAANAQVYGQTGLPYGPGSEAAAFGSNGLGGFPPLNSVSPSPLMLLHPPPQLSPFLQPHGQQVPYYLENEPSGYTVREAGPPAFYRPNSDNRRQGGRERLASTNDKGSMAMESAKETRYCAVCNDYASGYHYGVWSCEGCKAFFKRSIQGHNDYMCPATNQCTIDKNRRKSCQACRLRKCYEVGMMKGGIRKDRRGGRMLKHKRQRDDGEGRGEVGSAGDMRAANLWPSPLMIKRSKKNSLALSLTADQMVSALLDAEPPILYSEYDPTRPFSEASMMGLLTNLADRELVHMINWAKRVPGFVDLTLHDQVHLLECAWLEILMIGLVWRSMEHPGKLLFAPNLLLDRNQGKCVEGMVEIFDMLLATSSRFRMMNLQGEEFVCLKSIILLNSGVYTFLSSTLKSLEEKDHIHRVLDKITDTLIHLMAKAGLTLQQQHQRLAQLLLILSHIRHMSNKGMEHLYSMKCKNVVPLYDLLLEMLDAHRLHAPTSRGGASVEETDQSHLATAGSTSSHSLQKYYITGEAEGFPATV
How it was run: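 Cells are hormone-deprived for 5 days (charcoal-stripped FBS, no phenol red), plated for 24hr, spiked with 10.0nM ICI-182,780, then dosed at 15 concentrations. After 22hr at 37C, ONE-Glo luminescence reports ERE-luciferase activity.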

[8] = qHTS assay to identify small molecule agonists of the estrogen receptor alpha (ER-alpha) signaling pathway in the presence of an antagonist - cell viability counter screen (AID 1259386);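 also: cells exposed to compounds for 22 h at 37 °C before the viability read; nearly all actives have a fitted effect of over 30% in size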; also: potency is read from the fitted curve at half-maximal effect
How it was run: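 Cells are starved of estrogens for 5 days in charcoal-stripped serum, seeded for 24hr and co-treated with ICI-182,780 (10.0nM final) and test compounds. After 22hr at 37C, viability is read as CellTiter-Fluor fluorescence.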

[9] = target: Progesterone receptor (Homo sapiens) (UniProt P06401); assay: qHTS assay to identify small molecule antagonists of the progesterone receptor (PR) signaling pathway (AID 1346795; active = well fitted inhibition curve with a large enough effect in the signal ratio in the repeat runs, not every such curve was filed as active; the % refers to the signal ratio; also: potency is read from the fitted curve at half-maximal effect)
Chain of Progesterone receptor (Homo sapiens) (P06401 whole entry, looked up): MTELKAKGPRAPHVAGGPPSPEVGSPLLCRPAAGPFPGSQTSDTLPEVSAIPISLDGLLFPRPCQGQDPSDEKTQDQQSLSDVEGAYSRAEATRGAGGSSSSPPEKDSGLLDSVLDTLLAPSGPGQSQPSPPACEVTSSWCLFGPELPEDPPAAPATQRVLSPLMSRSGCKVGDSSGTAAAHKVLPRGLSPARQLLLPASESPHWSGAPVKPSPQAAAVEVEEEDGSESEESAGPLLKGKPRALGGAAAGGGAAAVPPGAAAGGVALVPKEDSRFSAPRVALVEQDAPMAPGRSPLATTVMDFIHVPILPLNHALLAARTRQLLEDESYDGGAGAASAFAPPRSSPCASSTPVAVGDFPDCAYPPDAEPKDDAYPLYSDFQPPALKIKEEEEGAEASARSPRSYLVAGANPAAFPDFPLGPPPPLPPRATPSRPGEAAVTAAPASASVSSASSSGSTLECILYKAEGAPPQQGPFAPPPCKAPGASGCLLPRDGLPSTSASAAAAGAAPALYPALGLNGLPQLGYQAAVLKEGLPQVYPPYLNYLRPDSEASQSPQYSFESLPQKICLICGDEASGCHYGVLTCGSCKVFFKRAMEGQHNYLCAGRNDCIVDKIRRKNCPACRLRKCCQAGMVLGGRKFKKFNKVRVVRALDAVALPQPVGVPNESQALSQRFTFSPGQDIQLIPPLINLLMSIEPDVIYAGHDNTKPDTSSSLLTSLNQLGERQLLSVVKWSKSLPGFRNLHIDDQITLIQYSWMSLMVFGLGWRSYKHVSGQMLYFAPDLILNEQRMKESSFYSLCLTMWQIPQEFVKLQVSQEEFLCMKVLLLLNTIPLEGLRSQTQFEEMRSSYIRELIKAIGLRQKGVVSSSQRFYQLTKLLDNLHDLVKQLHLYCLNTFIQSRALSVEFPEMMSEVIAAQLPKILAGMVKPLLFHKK
How it was run: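 Antagonist mode with agonist R5020 at 1 nM final and 16 hr incubation at 37C. Reporter was beta-lactamase driven by UAS in HEK293T (PR-UAS-bla), 2% charcoal-stripped serum; signal from LiveBLAzer FRET substrate, 2 hr at room temperature.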

[10] = qHTS assay to identify small molecule antagonists of the progesterone receptor (PR) signaling pathway - cell viability counter screen (AID 1346798); also: nearly all actives have a fitted effect of over 50% in size; also: potency is read from the fitted curve at half-maximal effect
How it was run: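 Cytotoxicity read as CellTiter-Glo luminescence (30 min, room temperature) in the same wells as the beta-lactamase readout. HEK293T PR-UAS-bla cells in charcoal-stripped 2% FBS received compound and R5020, then 16 h at 37C, 5% CO2.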

[11] = qHTS assay to identify small molecule agonists of the progesterone receptor (PR) signaling pathway - cell viability counter screen (AID 1346799; calls by dose curve; also: nearly all actives have a fitted effect of over 45% in size; also: potency is read from the fitted curve at half-maximal effect)
How it was run: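 Cytotoxicity measured by CellTiter-Glo luminescence (30 min, RT) in the same wells as the PR beta-lactamase agonist read. Those HEK293T cells had 16 h compound treatment at 37 C in 2% charcoal-stripped FBS medium.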

[12] = qHTS assay to identify small molecule antagonists of the TGF-beta/Smad signaling pathway - cell viability counter screen (AID 1346824); also: nearly all actives have a fitted effect of over 50% in size
How it was run: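 SBE-bla HEK 293T cells were plated overnight at 37 C, then given compounds in DMSO plus TGF-beta1 (added as 0.25 ng/mL solution) for 5 hr. After the bla read, CellTiter-Glo was added to the same wells and luminescence read after 30 min at room temperature.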

[13] = qHTS assay to identify small molecule agonists of the TGF-beta/Smad signaling pathway - cell viability counter screen (AID 1346829); also: top concentration of the series differs between compounds; nearly all actives have a fitted effect of over 45% in size
How it was run: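 Luminescence from CellTiter-Glo, read after a 30 min room-temperature incubation, gives cell viability of SBE-bla HEK 293T cells treated 5 hr with compounds at 37 C.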

[14] = qHTS assay to identify small molecule agonists of the TGF-beta/Smad signaling pathway (AID 1346859; active = well fitted activation curve with a large enough effect in the signal ratio in the repeat runs, not every such curve was filed as active; the % refers to the signal ratio; also: series mostly up to about 77 µM)
How it was run: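 Fluorescence (ex 405 nm; em 460 and 530 nm) was read 2 h after LiveBLAzer FRET substrate at RT. The preceding compound treatment of overnight-plated SBE-bla HEK293T cells lasted 5 h at 37 C.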

[15] = qHTS assay to identify small molecule agonists or antagonists of the thyroid stimulating hormone receptor (TSHR) signaling pathway - wild type cell line counter screen (AID 1259384; calls by dose curve)
How it was run: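 Wild-type HEK293 cells were plated 18 h at 37 C/5% CO2, pin-dosed with compound plus Ro20-1724 medium, held 30 min at room temperature, then given cAMP-d2 and anti-cAMP-cryptate; fluorescence was read after 1 h. Fifteen concentrations, triplicate.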

[16] = target: Thyrotropin receptor (Homo sapiens) (UniProt P16473); assay: qHTS assay to identify small molecule antagonists of the thyroid stimulating hormone receptor (TSHR) signaling pathway (AID 1259385; calls by dose curve; also: nearly all actives have a fitted effect of over 20% in size)
Chain of Thyrotropin receptor (Homo sapiens) (P16473 whole entry, looked up): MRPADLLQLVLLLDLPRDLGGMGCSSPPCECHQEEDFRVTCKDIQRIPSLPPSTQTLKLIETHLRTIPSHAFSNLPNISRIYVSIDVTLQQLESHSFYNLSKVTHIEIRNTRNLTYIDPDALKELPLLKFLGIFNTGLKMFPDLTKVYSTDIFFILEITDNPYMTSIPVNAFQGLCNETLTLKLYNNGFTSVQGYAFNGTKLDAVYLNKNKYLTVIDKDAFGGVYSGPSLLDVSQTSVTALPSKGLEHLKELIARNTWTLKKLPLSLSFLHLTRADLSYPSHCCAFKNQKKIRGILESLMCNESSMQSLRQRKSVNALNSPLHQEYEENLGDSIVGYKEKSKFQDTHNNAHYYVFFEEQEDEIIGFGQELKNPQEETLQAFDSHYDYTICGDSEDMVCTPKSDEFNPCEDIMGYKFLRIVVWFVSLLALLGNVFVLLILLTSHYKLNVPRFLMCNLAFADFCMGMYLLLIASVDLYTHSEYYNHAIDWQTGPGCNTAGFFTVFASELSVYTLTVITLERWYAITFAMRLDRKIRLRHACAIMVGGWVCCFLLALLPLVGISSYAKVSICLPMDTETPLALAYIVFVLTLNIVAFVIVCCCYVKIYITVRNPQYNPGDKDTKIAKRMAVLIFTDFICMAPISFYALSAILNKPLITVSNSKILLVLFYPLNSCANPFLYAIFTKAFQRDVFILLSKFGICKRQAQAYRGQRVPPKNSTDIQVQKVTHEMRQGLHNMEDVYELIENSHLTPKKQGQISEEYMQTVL
How it was run: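 TSHR-HEK293 cells were plated and held 18 h at 37C/5% CO2, then given compound plus Ro20-1724 and stimulated with TSH at 1.5 ng/mL final. After 30 min at room temperature, cAMP was detected with cAMP-d2/anti-cAMP-cryptate (1 h) by fluorescence.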

[17] = target: Progesterone receptor (Homo sapiens) (UniProt P06401); assay: qHTS assay to identify small molecule agonists of the progesterone receptor (PR) signaling pathway (AID 1346784; calls by dose curve; also: nearly all actives have a fitted effect of over 30% in size)
How it was run: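 Agonist qHTS: compounds pinned onto 3,000 PR-UAS-bla HEK 293T cells per well in charcoal-stripped serum medium, 16hr at 37C, then beta-lactamase activity measured by LiveBLAzer FRET fluorescence after 2 hours at room temperature.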

[18] = target: Thyrotropin-releasing hormone receptor (Homo sapiens) (UniProt P34981); assay: qHTS assay to identify small molecule antagonists of the thyrotropin-releasing hormone receptor (TRHR) signaling pathway (AID 1346877; active = well fitted inhibition curve with a large enough effect in the repeat runs, not every such curve was filed as active; also: series mostly up to about 51 µM)
Chain of Thyrotropin-releasing hormone receptor (Homo sapiens) (P34981 whole entry, looked up): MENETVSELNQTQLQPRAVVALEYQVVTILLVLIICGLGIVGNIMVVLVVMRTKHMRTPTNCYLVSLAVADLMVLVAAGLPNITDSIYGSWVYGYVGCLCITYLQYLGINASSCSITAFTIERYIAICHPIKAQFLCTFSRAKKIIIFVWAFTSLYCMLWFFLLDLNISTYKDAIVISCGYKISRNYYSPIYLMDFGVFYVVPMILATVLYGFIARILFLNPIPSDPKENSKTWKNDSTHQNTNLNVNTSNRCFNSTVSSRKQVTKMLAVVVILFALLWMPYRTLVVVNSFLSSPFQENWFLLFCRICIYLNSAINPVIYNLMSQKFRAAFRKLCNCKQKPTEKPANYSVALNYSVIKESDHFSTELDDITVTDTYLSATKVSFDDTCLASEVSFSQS
How it was run: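 Cells (TRHR-HEK293) are plated and kept 18 h at 37 °C/5% CO2. A calcium-sensitive dye is added for 2 h, compound follows for 5 min at room temperature, and TRH is then given at 1 nM final.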

[19] = target: Thyrotropin-releasing hormone receptor (Homo sapiens) (UniProt P34981); assay: qHTS assay to identify small molecule agonists of the thyrotropin-releasing hormone receptor (TRHR) signaling pathway (AID 1346891; calls by dose curve; also: series mostly up to about 58 µM)
How it was run: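 Agonist-mode intracellular calcium readout: kinetic fluorescence over 3 min at 1 s intervals after compound addition to TRHR-HEK293 cells (18 h seeded, 2 h dye-loaded at 37 C). Fifteen concentrations, triplicates.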

[20] = Human pregnane X receptor (PXR) small molecule agonists, qHTS cell viability counter screen (AID 1346977); also: nearly all actives have a fitted effect of over 50% in size
How it was run: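 Same-well viability read: CellTiter-Fluor added after 23 hr compound exposure, fluorescence measured 1 hr later. Cells were PXR-Luc HepG2 seeded at 2,000/well in 5% charcoal-stripped FBS medium, rested 5 hr before dosing at 37 C.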

SMILES	Potency [1]	Potency [2]	Potency [3]	Potency [4]	Potency [5]	Potency [6]	Potency [7]	Potency [8]	Potency [9]	Potency [10]	Potency [11]	Potency [12]	Potency [13]	Potency [14]	outcome [15]	Potency [16]	outcome [17]	Potency [18]	Potency [19]	Potency [20]
CC(C)(c1cc(Br)c(OCCO)c(Br)c1)c1cc(Br)c(OCCO)c(Br)c1	inactive	4.75 µM (active)	47.5 µM (active)	42.3 µM (active)	inactive	53.3 µM (active)	inactive	53.3 µM (active)	5.33 µM (active)	29.9 µM (active)	33.6 µM (active)	inactive	inactive	inactive	–	–	–	–	–	–
O=c1cccc[nH]1	inactive	inactive	inactive	inactive	–	inactive	inactive	inactive	inactive	inactive	inactive	inactive	inactive	inactive	inactive	inactive	inactive	inactive	inactive	inactive
COc1ccccc1C=O	inactive	inactive	inactive	inactive	inactive	inactive	inactive	inactive	inactive	inactive	inactive	inactive	inactive	inactive	inactive	inactive	inactive	–	–	inactive

From PubChem BioAssay (Tox21)
